Drawing on PubChem BioAssay (Tox21), this text covers Potency for 27 molecules.

Structures are written as SMILES. Values joined by “and” are separate entries in the source; they are usually repeats but may differ in a detail not shown here. Identical values can stand only once. Inconclusive results are not listed. Active and inactive are the calls of the source. Calls come from the whole dose curve; as a rule, active = well fitted curve in the direction sought with a large enough effect in the repeat runs; inconclusive = weak or mixed curves; inactive = no such curve, though single readings can be large; an effect the other way counts as inactive or inconclusive.

The nature of test [1]: A CellTox Green Cytotoxicity Assay to monitor cytotoxicity in HepG2 cells - 32 hour (AID 1224883). Note: nearly all actives have a fitted effect of over 50% in size. Note: potency is the fitted concentration of half-maximal effect. Put shortly: (§1)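 Measurements at 0, 8, 16, 24, 32 and 40 h of treatment captured CellTox Green fluorescence in HepG2 cells that had been co-plated with reagent and preincubated 5 h at 37 C/5% CO2.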
The nature of test [2]: qHTS RealTime-Glo MT Cell Viability Assay in HEK293 cells - 24 hour (AID 1224886). Note: nearly all actives have a fitted effect of over 50% in size. Note: potency is the fitted concentration of half-maximal effect. Put shortly: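 HEK293 cells seeded with NanoLuc/prosubstrate reagent, rested 5 h at 37 C, then dosed and kept at 37 C up to 40 h. Nonlytic real-time luminescence from viable cells read at 0, 8, 16, 24, 32 and 40 h.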
A short description of test [3]: qHTS RealTime-Glo MT Cell Viability Assay in HEK293 cells - 8 hour (AID 1224887). Note: nearly all actives have a fitted effect of over 50% in size. Note: potency is the fitted concentration of half-maximal effect. The essentials: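 HEK293 + NanoLuc + prosubstrate, 600 cells/well; 5 h, 37 C/5% CO2; compound 23 nL in DMSO by pintool; 37 C; luminescence read at 0, 8, 16, 24, 32 and 40 h time points.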
On the technique in general: qHTS replaces the single test concentration by a dilution series.

Test [4] in a line: A CellTox Green Cytotoxicity Assay to monitor cytotoxicity in HEK293 cells - 16 hour (AID 1224888). Note: nearly all actives have a fitted effect of over 35% in size. Note: potency is the fitted concentration of half-maximal effect. The essentials: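 Tox21 screen in HEK293: membrane-impermeant cyanine dye fluoresces on binding dead-cell DNA; compound pinned 5 h post-seeding, plates held at 37 C, signal read repeatedly through 40 h.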
Test [5] can be described thus: qHTS RealTime-Glo MT Cell Viability Assay in HepG2 cells - 0 hour (AID 1224889). Note: nearly all actives have a fitted effect of over 50% in size. The essentials:
(§2)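 HepG2 cells (600/well) were dispensed with RealTime-Glo reagents, incubated 5 h at 37 °C, then treated with compounds in DMSO for up to 40 h. Nonlytic NanoLuc luminescence reflecting viable cells was read at each stated time point.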

Test [6] in a line: A CellTox Green Cytotoxicity Assay to monitor cytotoxicity in HepG2 cells - 8 hour (AID 1224890). Note: nearly all actives have a fitted effect of over 45% in size. Note: potency is the fitted concentration of half-maximal effect. The essentials:
as §1

Test [7] in a line: qHTS assay to identify small molecule antagonists of the androgen receptor (AR) signaling pathway using the MDA cell line in the presence of 0.5 nM R1881 - cell viability counter screen (AID 1259242). Note: nearly all actives have a fitted effect of over 45% in size. Note: potency is the fitted concentration of half-maximal effect. The essentials:
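Concentration-response screen of compounds for toxicity in MDA-kb2 reporter cells: 16 hr at 37C with 0.5 nM R1881, endpoint live-cell protease fluorescence measured in the reporter wells.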

Test [8] can be described thus: qHTS RealTime-Glo MT Cell Viability Assay in HepG2 cells - 16 hour (AID 1224885). Note: nearly all actives have a fitted effect of over 50% in size. Note: potency is the fitted concentration of half-maximal effect. Put shortly:
as §2

The nature of test [9]: qHTS assay to identify small molecule antagonists of the estrogen receptor alpha (ER-alpha) signaling pathway using the BG1 cell line in the presence of 0.1 nM 17-beta-estradiol - cell viability counter screen (AID 1259241). Note: nearly all actives have a fitted effect of over 40% in size. Note: potency is the fitted concentration of half-maximal effect. The essentials: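 CellTiter-Fluor read (30 min, 37C) on ER-alpha/ERE-luc VM7Luc4E2 cells; 22 hr compound treatment; agonist 0.1 nM E2 final; same-well multiplex.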

Consider `CC(C)(C)C(O)/C(=C\c1ccc(Cl)cc1Cl)n1cncn1` (centres undefined), for which the Potency was 59.3 µM (active) in test [1], 26.5 µM (active) in [2] and 47.1 µM (active) in test [3]. Besides, the Potency entry in test [4], in [5] and in test [6] was “inactive” each time.

With `O=[N+]([O-])c1cc([N+](=O)[O-])c2ccccc2c1`, the Potency result in [1], in [2], in test [3] and in test [7] was “inactive” throughout.

As to `O=C1c2ccccc2C(=O)C1C(=O)C(c1ccccc1)c1ccc(Cl)cc1` (centres undefined), the Potency is 54.9 µM (active) in test [1] and 49 µM (active) in test [6]. The Potency entry in test [8], in test [3] and in test [7] was “inactive” each time.

Turning to `COC12CC[C@@]3(C[C@@H]1C(C)(O)C(C)(C)C)[C@H]1Cc4ccc(O)c5c4[C@@]3(CCN1CC1CC1)[C@H]2O5` (some centres undefined), the Potency was 38.6 µM (active) in test [1]; 43.4 µM (active) in test [8]; 34.4 µM (active) in [2]; 38.6 µM (active) in test [3]; 21.7 µM (active) in [4]; 60.7 µM (active) in test [9]. In test [7], the Potency was 54.1 µM (active). Moreover, the Potency result in test [5] is “inactive”.

Regarding `[CH3][Hg][Cl]`, the Potency in test [1] was 12.3 µM (active); in test [8], 10.9 µM (active); in test [2], 4.89 µM (active); in [3], 6.9 µM (active); in test [6], 15.5 µM (active). Further, the Potency entry in test [5] and in test [9] was “inactive” in each case.

Regarding `CCC(C)c1cc(C(C)(C)C)cc(-n2nc3ccccc3n2)c1O` (centres undefined), the Potency result in test [1], in [8], in test [3], in [4], in [5] and in [6] was “inactive” each time. Also, the Potency result in test [9] and in test [7] was “inactive” throughout.

For the molecule `Oc1ccc(C2(c3ccc(O)cc3)c3ccccc3-c3ccccc32)cc1`, the Potency in [1] is 61.6 µM (active); in test [8] it was 49 µM (active). Besides, the Potency entry in [4], in [5], in test [6] and in test [7] was “inactive” each time.

Regarding `CC(C)N1C(=O)N(c2ccccc2)CSC1=NC(C)(C)C`, the Potency entry in [1], in test [8], in [4], in [5], in [6] and in test [9] was “inactive” in each case. The Potency entry in test [7] is “inactive”.

For `CC(C)(c1ccc(O)c(-c2ccccc2)c1)c1ccc(O)c(-c2ccccc2)c1`, the Potency in [1] is 49 µM (active); in test [8], 49 µM (active); in test [2], 21.9 µM (active); in [3], 21.9 µM (active). Besides, in test [5], the Potency result is “inactive”.

`Oc1ccccc1Br`: the Potency entry in test [1], in [8], in [2], in [3], in [4] and in test [5] was “inactive” throughout. Besides, the Potency entry in test [6], in [9] and in test [7] was “inactive” each time.

For the molecule `ClCc1ccc(Cl)cc1Cl`, the Potency result in test [1], in [8], in test [3], in [5], in [6] and in [9] was “inactive” throughout. For the same molecule, the Potency result in test [7] is “inactive”.

As for `ClC1=C(Cl)[C@]2(Cl)[C@H]3[C@H]([C@H]4C=C[C@H]3C4)[C@@]1(Cl)C2(Cl)Cl`, the Potency result in test [1], in test [8], in [2], in test [3], in test [4] and in [5] was “inactive” in each case. In addition, the Potency entry in [9] and in [7] was “inactive” throughout.

As to `O=[N+]([O-])c1ccc2ccc3cccc4ccc1c2c34`, the Potency entry in [1], in test [8], in [3], in test [5], in test [6] and in test [7] was “inactive” throughout.

Take `CC1(C)CN=C(NN=C(/C=C/c2ccc(C(F)(F)F)cc2)/C=C/c2ccc(C(F)(F)F)cc2)NC1`: the Potency in test [1] is 17.4 µM (active); in test [8], 19.5 µM (active); in test [2], 43.6 µM (active); in test [6] it was 34.7 µM (active); in test [9], 61.1 µM (active); in [7], 24.3 µM (active). Also, in [5], the Potency result is “inactive”.

Consider `Clc1ccc(Oc2ccccc2)cc1`, for which the Potency result in test [1], in [8], in test [3], in [4], in [5] and in test [6] was “inactive” each time. Besides, the Potency entry in test [9] and in test [7] was “inactive” each time.

As for `CCOCCOC(C)=O`, the Potency result in [1], in test [8], in [2], in test [3], in [4] and in test [5] was “inactive” in each case. Besides, the Potency entry in test [6], in [9] and in test [7] was “inactive” each time.

For `O=[N+]([O-])O.O=[N+]([O-])O.[Cd]`, the Potency in test [1] was 43.6 µM (active). For the same molecule, the Potency result in test [8], in [3], in test [4], in [5], in [6] and in [7] was “inactive” in each case.

With `Oc1ccc2ccc3cccc4ccc1c2c34`, the Potency in test [1] was 54.9 µM (active); in test [8], 49 µM (active); in test [2] it was 15.5 µM (active); in test [3] it was 13.8 µM (active). The Potency entry in [5], in [9] and in test [7] was “inactive” in each case.

Take `N#Cc1ccccc1Cl`: the Potency result in test [1], in test [8], in [3], in [4], in test [5] and in [6] was “inactive” in each case. The Potency result in [9] and in test [7] was “inactive” in each case.

As to `N#C/C=C/C#N`, the Potency result in test [1], in test [8], in test [4], in test [6], in test [9] and in test [7] was “inactive” in each case.

Turning to `CN(C)c1ccc(N=Nc2ccccc2)cc1`, the Potency result in test [1], in test [8], in test [5] and in test [6] was “inactive” in each case. Also, the Potency in test [9] is 54.5 µM (active).

In the case of `BrCC(Br)c1ccccc1` (centres undefined), the Potency result in test [1], in test [8], in test [2], in test [3], in [4] and in test [5] was “inactive” each time. Also, the Potency entry in [9] and in test [7] was “inactive” throughout.

For the molecule `CC(Cl)CN(C)C` (centres undefined), the Potency result in [1], in [8], in [5], in test [9] and in [7] was “inactive” each time.

Turning to `Oc1ccc(C(c2ccc(O)cc2)(C(F)(F)F)C(F)(F)F)cc1`, the Potency was 54.7 µM (active) and 54.9 µM (active) in test [1]; 43.4 µM (active) in test [2]. In addition, the Potency result in test [8], in [4], in test [5], in test [6] and in [9] was “inactive” throughout.

Turning to `CC(=O)O[C@H]1CC[C@@]2(C)C(=CC[C@@H]3[C@@H]2CC[C@]2(C)C(=O)CC[C@@H]32)C1`, the Potency entry in test [1], in [8], in [4], in test [5], in test [6] and in test [9] was “inactive” in each case. For the same molecule, in [7], the Potency entry was “inactive”. Also, in test [2], the Potency is 54.9 µM (active).

For the molecule `CCCCCCCCCCCCCC[P+](CCCCCC)(CCCCCC)CCCCCC` (tested in a mixture with another compound), the Potency in test [1] is 24.6 µM (active); in test [8] it was 49 µM (active); in test [2], 6.92 µM (active); in test [3] it was 13.8 µM (active); in test [4], 17.4 µM (active); in test [6], 43.7 µM (active). Further, the Potency in test [7] is 19.3 µM (active). The Potency result in test [5] is “inactive”.

`CCCCCCCCc1ccc(O)cc1`: the Potency is 42.7 µM (active) in test [1], 4.93 µM (active) in [2], 6.76 µM (active) in test [3] and 17.5 µM (active) in [6]. Also, the Potency entry in [5] was “inactive”.
